Compound activity from PubChem BioAssay.
An excerpt weighted towards active compounds, which were near 2.1% of everything screened.
OPRK1 antag MB: OPRK1 (human) antagonism, Maybridge screen; OPRK1 cells, antagonist mode, fluorescence readout; inhibition, % at 9 µM; 16,000 compounds, 0.4% hits; AID 652031; in the data active = inhibition above about 50%
TLR4-MyD88 inh: blocks binding of human TLR4 to MyD88; 16,000 compounds, 0.06% hits; AID 811; inhibition, % at 10 µM; Cell-based TLR4-MyD88 binding inhibition assay; in the data active = inhibition above about 45%
S1P1 agonist: activates the human S1P1 receptor. activation, % at 4.5 µM. P21453. S1P1 agonist cell-based reporter assay. AID 1044. 16,000 compounds, 1.5% hits; in the data active = activation above about 80%
rat GALR2 agon: GALR2 (rat) receptor agonism | O08726 | cell-based GALR2 agonist screen | activation, % at 10 µM | 16,000 compounds, 0.5% hits; in the data active = activation above about 15%
Active calls of the source: *.

SMILES	OPRK1 antag MB	TLR4-MyD88 inh	S1P1 agonist	rat GALR2 agon
N#CC(C#N)=NNc1ccc(OC(F)(F)F)cc1	29	-23	109*	-12
CS(=N)(=O)CCC(N)C(=O)O (stereo not drawn)	4	1	-6	-4
N#CC(C#N)=NNc1ccc(C(F)(F)F)cc1	37	-33	115*	-14
O=C1CC(C(=O)c2cccs2)CO1 (stereo not drawn)	8	-4	9	-5
